High-throughput results as filed in PubChem.
Giardia FBPA inh – Giardia lamblia aldolase inhibition | purified Giardia FBPA | AID 2451 | A8B2U2 | actives 0.71% (n = 290,000) | Potency, µM (highest dose often 59.6 µM), inactives show top-dose activity, negative = inhibition, hits mostly inhibitors; also: % is scaled to controls: 0 for no effect and ±100 for the full control effect; nearly all actives have a fitted effect of over 55% in size
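40 nM FBPA preincubated 10 min at RT with compound (up to 57.5 uM final), then substrate plus GAPDH/TPI/NAD/arsenate coupling and diaphorase/resazurin added. Fluorescence read after 20 min at RT, 525/598 nm.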
LmPK inhibitor – LmPK (Leishmania mexicana) enzyme inhibition. purified LmPK, Kinase-Glo ATP luminescence, 1 h. actives 0.37% (n = 290,000). Potency, µM (highest dose often 57.5 µM), for inactives: top-dose activity change, negative = inhibition, actives largely listed as inhibitors; also: % is scaled to controls: 0 for no effect and ±100 for the full control effect
Target sequence (Q27686 whole entry, looked up): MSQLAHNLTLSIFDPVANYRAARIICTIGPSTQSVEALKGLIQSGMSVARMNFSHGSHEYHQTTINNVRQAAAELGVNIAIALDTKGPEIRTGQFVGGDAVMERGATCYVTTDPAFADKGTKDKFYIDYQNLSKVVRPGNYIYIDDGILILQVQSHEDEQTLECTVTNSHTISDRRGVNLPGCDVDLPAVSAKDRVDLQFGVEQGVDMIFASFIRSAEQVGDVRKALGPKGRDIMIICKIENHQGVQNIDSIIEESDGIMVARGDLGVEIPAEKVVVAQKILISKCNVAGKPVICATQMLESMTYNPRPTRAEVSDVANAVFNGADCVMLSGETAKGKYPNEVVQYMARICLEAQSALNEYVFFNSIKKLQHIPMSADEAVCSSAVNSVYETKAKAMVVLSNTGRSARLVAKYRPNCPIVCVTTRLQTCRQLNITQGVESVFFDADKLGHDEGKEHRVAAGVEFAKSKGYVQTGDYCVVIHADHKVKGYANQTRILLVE
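Purified LmPK (0.1 nM) converted ADP (0.1 mM) to ATP with PEP (0.5 mM) in imidazole buffer pH 7.2 with KCl and MgCl2, 1 h at room temperature. ATP was read by Kinase-Glo luminescence; data normalized to uninhibited and no-enzyme controls.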
Sm TGR block – blocks Schistosoma mansoni thioredoxin glutathione reductase; Q962Y6; purified TGR, DTNB reduction, TNB absorbance 405 nm; Potency, µM (top dose mostly 114 µM), inactives show at the highest dose activity change, negative = inhibition, hits mostly inhibitors; actives 3% (n = 360,000); AID 485364; also: % is scaled to controls: 0 for no effect and ±100 for the full control effect; nearly all actives have a fitted effect of over 60% in size
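Kinetic colorimetric format: TGR-catalysed, NADPH-driven DTNB reduction monitored via TNB absorbance. Enzyme dispensed at 20 nM; compound exposure 15 min at room temperature before reaction start.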
Tb PYK inh – blocks Trypanosoma brucei pyruvate kinase; Q57TT1; TbPYK enzyme, Kinase-Glo Plus ATP luminescence, 45 min; Potency, µM (highest dose often 76.8 µM), without a hit: at the highest dose activity, negative = inhibition, usual class: inhibitors; actives 0.12% (n = 410,000); also: % is scaled to controls: 0 for no effect and ±100 for the full control effect; nearly all actives have a fitted effect of over 50% in size
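TbPYK + substrate in 50 mM TEA pH 7.2, 100 mM KCl, 10 mM MgCl2, 0.05% BSA, 0.01% Tween-20; cpd pinned; ADP 130 uM final; 45 min RT; Kinase-Glo Plus 10 min; luminescence endpoint.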
NS1 function inh – inhibitors of influenza NS1 protein function; Potency, µM (doses to about 46.1 µM), inactives show at the highest dose activity, positive = more growth; actives 0.4% (n = 270,000); AID 2326; calls by dose curve; also: actives are rising curves; nearly all actives have a fitted effect of over 50% in size
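A cell-based growth assay was used: compounds that relieve NS1-induced slow growth of budding yeast raise OD600. Assay medium was yeast nitrogen base with ammonium sulphate and -URA supplement, pH 6.0, with 2% galactose.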
RE007 growth inh – less growth of the S. pombe RE007 Vpr strain. AID 651644. Potency, µM (top dose mostly 92.2 µM), inactives show at the top dose activity change, negative = less growth, actives largely listed as inhibitors. actives 0.21% (n = 360,000). S. pombe RE007 Vpr strain, BacTiter-Glo ATP luminescence, 24 h; active = well fitted falling curve with a large enough effect; inconclusive = small, poorly fitted or top-dose-only effect; inactive = no such curve, though single readings can be large or run the other way; also: % is scaled to controls: 0 for no effect and ±100 for the full control effect; nearly all actives have a fitted effect of over 50% in size
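Fission yeast RE007 carrying one integrated HIV-1 vpr copy, seeded at OD 0.01 in PMG+AL medium with 23 nL pinned compound. Grown 24 h at 30 degrees; viability read by BacTiter-Glo luminescence after 5 min.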
Starred values were filed as active, the others as inactive; ? = inconclusive; / = no result given; [ ] = another dose, or the depositor's remark. An excerpt weighted towards active compounds, which were near 3.5% of everything screened. Unless noted, calls follow the shape of the dose curve; as a rule, active = well fitted curve in the direction sought with a large enough effect; inconclusive = small, poorly fitted or top-dose-only effect, or another doubt; inactive = no such curve, though single readings can be large; an effect the other way counts as inactive or inconclusive. Potency is read from the fitted curve at half-maximal effect.

SMILES	Giardia FBPA inh	LmPK inhibitor	Sm TGR block	Tb PYK inh	NS1 function inh	RE007 growth inh
CN(C)CC/C=C1/c2ccccc2COc2ccccc21	-1%	10%	20µM*	/	/	/
CCc1ccc(N2C(=O)NC(=O)/C(=C\c3cc(C)n(-c4cc(C(=O)O)cc(C(=O)O)c4)c3C)C2=O)cc1	-15%	-8%	8.9µM*	-16%	4%	10%
CC1=C(C(=O)Nc2ccc(Cl)cc2)C(C(C)C)n2nc(SCc3ccc(Cl)cc3)nc2N1 (stereo not drawn)	/	/	1%	1%	/	/
COC(=O)c1cc2oc3ccccc3c2n1Cc1nc(-c2cccc(Cl)c2)oc1C	/	/	2%	1%	/	/
CCN1C(C(=O)c2ccccc2)=C(OC(=O)c2ccc(Cl)cc2)c2ccccc2S1(=O)=O	/	/	-1%	-5%	/	/
CCN1C(=O)[C@H]2[C@@H](c3ccc(-c4ccc(Cl)c(Cl)c4)c(OC)c3)N[C@@](C)(C(=O)OC)[C@H]2C1=O	/	/	40µM*	-10%	/	-7%
CCOc1ccc(CNC(=O)c2ccc3nc(Cc4ccc(OC)cc4)oc3c2)cc1OC	/	/	2%	-2%	/	/
CSc1ccc(CCNC(=O)c2cc3cc(S(=O)(=O)N4CCCCC4)ccc3n2C)cc1	/	/	-1%	-12%	/	/
Cc1cccc(C)c1N=Nc1c(C)cc(O)cc1C	3%	-15%	-5%	-5%	-155%	25µM*
CCc1nnc(NC(=O)CSc2sc3c(O)cc(=O)[nH]c3c2C#N)s1	?	-1%	35µM*	0%	23%	-7%
CCOC(=O)C1CCC(CN(Cc2ccc(OC)cc2)S(=O)(=O)c2ccc(F)c(C(=O)Nc3c(C)cccc3C)c2)CC1 (stereo not drawn)	/	/	8%	3%	/	/
COc1cc(C2CC(=O)c3c([nH]c(C(=O)OCc4ccc(C)cc4)c3C)C2)cc(OC)c1OC (stereo not drawn)	/	/	-3%	-4%	/	/
COc1ccc(C2=C(C)C(N3CCC(C(=O)Nc4ccccc4F)CC3)=NS2(=O)=O)cc1	/	/	-2%	1%	/	/
CC(Sc1nnc2ccc3ccccc3n12)C(=O)Nc1ccc(Cl)cc1 (stereo not drawn)	/	/	3%	4%	/	/
O=C1CC(N2CCN(c3ccccc3Cl)CC2)C(=O)N1c1ccc(F)cc1 (stereo not drawn)	-6%	7%	?	-2%	9%	?
Cc1ccc(S(=O)(=O)c2cn(CC(=O)Nc3ccccc3)c3cc4c(cc3c2=O)OCO4)cc1	/	/	-4%	-1%	/	/
CCN(C(=O)c1cccn(Cc2ccccc2C)c1=O)c1ccccc1	/	/	17%	-8%	/	/
CC(c1ccc(F)cc1)n1c(-c2cccs2)n[nH]c1=S (stereo not drawn)	-7%	?	/	7.1µM*	10%	-3%
Cc1nc(NC(=O)COC(=O)/C=C/c2ccco2)c(Cl)cc1Cl	/	/	8.9µM*	-6%	/	14%
N#C/C(=C\c1cc(O)c(O)c(O)c1)C(N)=O	5µM*	4%	13µM*	?	1%	1%
Cc1ccnc(NC(=O)CCc2c[nH]c3ccccc23)c1	/	1%	79%	-3%	-13%	-7%
CCCCC1=CC2=CC(=O)C(C)(OC(=O)CC)C(=O)C2=CN1CCc1c[nH]c2ccccc12 (stereo not drawn)	?	0%[11.5 µM]	45µM*	2%	?	-13%
COC(=O)c1ccc(CCc2cc(O)c(Br)cc2O)cc1	/	/	/	?	/	11µM*
Fc1ccc(N/N=C2/CCSc3sccc32)c(F)c1	2%	1%	25µM*	-8%	-3%	1%
CCc1ccccc1NC(=O)CN(Cc1ccccc1)S(=O)(=O)c1ccc2nc(C)sc2c1	/	/	-4%	4%	/	/
SMILES	Giardia FBPA inh	LmPK inhibitor	Sm TGR block	Tb PYK inh	NS1 function inh	RE007 growth inh
CNc1nc2c(N)ncnc2n1[C@@H]1O[C@@H]2COP(=O)(O)O[C@H]2[C@H]1O	0%	/	/	/	/	/
COc1cccc(CN2CCNC(=O)C2CC(=O)NCCCN2CCCC2=O)c1 (stereo not drawn)	/	-3%	18µM*	-4%	11%	-8%
CCN(CC)S(=O)(=O)c1cc(NC(=O)CN2C(=O)NC(C)(c3ccccc3)C2=O)ccc1C (stereo not drawn)	-17%	0%	10%	-7%	-5%	-5%
COc1ccc(C(c2nnnn2Cc2ccccc2)N2CCN(c3nc4ccccc4s3)CC2)cc1OC (stereo not drawn)	?	4%	-8%	1%	28%	-15%
CCOC(=O)c1cnc(Nc2nc3ccccc3o2)nc1C	-1%	14µM*	1%	?	8%	-9%
Cc1cc(Nc2ccc(O)cc2)n2c(nc3ccccc32)c1C#N	4%	1%	-7%	4%	6%	12%
Cc1ccn2c(=O)cc(COc3ccc(NC(=O)COc4ccc(Cl)cc4)cc3)nc2c1	/	/	0%	-10%	/	/
COc1ccc(/C=C/C(=O)OCC(=O)Nc2cc(S(=O)(=O)N(C)C)ccc2Cl)cc1	3%	0%	0%	-5%	-10%	-6%
CCOC(=O)c1sc(=S)n(-c2ccccc2)c1NC(C)=O	0%	-6%	45µM*	-7%	1%	-4%
C[C@]12CC[C@@H]3c4ccc(O)c(O)c4CC[C@H]3[C@@H]1CC[C@@H]2O	13µM*	1µM*	?	10µM*	29%	5%[18.4 µM]
CCN(CC)CCN(Cc1cc2cc3c(cc2[nH]c1=O)OCO3)C(=S)NCC1CCCO1 (stereo not drawn)	3%	0%	/	3%	-4%	4%
Clc1ccc(N=c2ssnc2Cl)cc1	?	0%	?	25µM*	-51%	?
CCOC(=O)/C(=N/Nc1ccccc1OC)N1CCCc2ccccc21	0%	-2%	40µM*	-12%	-1%	5%
Cc1cc(C(F)F)nn1CC(=O)NCc1ccco1	-2%	1%	-11%	-5%	7%	13%
COc1ccccc1NC(=O)CSc1nnc(-c2ccccn2)n1Cc1ccco1	2%	1%	40µM*	0%	-10%	-11%
COc1ccc(OC)c(NC(=O)Nc2cccc(OCc3cc(=O)n4cc(C)ccc4n3)c2)c1	/	/	?	-8%	/	/
Cc1nn2c(-c3ccco3)ccnc2c1-c1ccc(Br)cc1	/	/	13%	-3%	/	/
CCOC(=O)c1c(NC(C)=O)c2c3c(sc2n1Cc1ccc(Cl)cc1)CCCC3	/	/	-4%	3%	/	/
CCCc1cc(=O)[nH]c(Nc2cc(Cl)cc(Cl)c2)n1	/	/	11%	3%	/	/
CSCC[C@H](N)C(=O)N[C@@H](CO)C(=O)N[C@@H](CCCN=C(N)N)C(=O)N1CCC[C@H]1C(=O)N[C@@H](C)C(=O)N[C@@H](CS)C(=O)N1CCC[C@H]1C(=O)N[C@@H](CC(N)=O)C(=O)N[C@@H](CC(=O)O)C(=O)N[C@@H](CCCCN)C(=O)N[C@@H](Cc1ccc(O)cc1)C(=O)N[C@@H](CCC(=O)O)C(=O)O	0%	/	/	/	/	/
c1ccc(Oc2c3ccccc3nc3ccccc23)cc1	9%	2%	5µM*	-1%	-87%	-3%
CCSc1nc(=O)c2c(n1C)NC(=O)CC2c1ccc(O)cc1OC (stereo not drawn)	/	/	2%	-3%	/	/
